Test results as given in PubChem BioAssay (NCATS).
Results filed as inconclusive are left out. Active and inactive are the calls of the source. Unless noted, calls come from the whole dose curve; as a rule, active = well fitted curve in the direction sought with a large enough effect; inconclusive = small, poorly fitted or top-dose-only effect, or another doubt; inactive = no such curve, though single readings can be large; an effect the other way counts as inactive or inconclusive.

Tests used:
[1] = Confirmatory qHTS for small molecule stabilizers of the endoplasmic reticulum resident proteome: Secreted ER Calcium Modulated Protein (SERCaMP) assay (AID 1508628); note: nearly all actives have a fitted effect of over 40% in size; note: potency is the fitted concentration of half-maximal effect
In short: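 SH-SY5Y cells stably expressing GLuc-SERCaMP, treated 16 h with compound (primary 1.53, 7.67, 38.3 uM; confirmation 11 concentrations, up to 76.6 uM), then 100 nM thapsigargin for 4 h. Secreted Gaussia luciferase in medium read by coelenterazine luminescence.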

[2] = Cell Viability qHTS for small molecule stabilizers of the endoplasmic reticulum resident proteome (AID 1508629); conditions: cell viability counter-screen, 100 nM thapsigargin for final 4 h;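 note: human SH-SY5Y neuroblastoma cells carrying the GLuc-SERCaMP reporter; compound exposure about 46 h in total before the viability read; % is set by controls: 0 for no effect and ±100 for the full control effect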
[3] = molecular target: Lysosomal acid glucosylceramidase (Homo sapiens) (UniProt P04062); assay: Glucocerebrosidase-p2 (AID 348; in the data active = potency below about 10 µM; note: potency is the fitted concentration of half-maximal effect); conditions: purified GBA, blue fluorogenic substrate, 40 min
Lysosomal acid glucosylceramidase (Homo sapiens), sequence (P04062 whole entry, looked up): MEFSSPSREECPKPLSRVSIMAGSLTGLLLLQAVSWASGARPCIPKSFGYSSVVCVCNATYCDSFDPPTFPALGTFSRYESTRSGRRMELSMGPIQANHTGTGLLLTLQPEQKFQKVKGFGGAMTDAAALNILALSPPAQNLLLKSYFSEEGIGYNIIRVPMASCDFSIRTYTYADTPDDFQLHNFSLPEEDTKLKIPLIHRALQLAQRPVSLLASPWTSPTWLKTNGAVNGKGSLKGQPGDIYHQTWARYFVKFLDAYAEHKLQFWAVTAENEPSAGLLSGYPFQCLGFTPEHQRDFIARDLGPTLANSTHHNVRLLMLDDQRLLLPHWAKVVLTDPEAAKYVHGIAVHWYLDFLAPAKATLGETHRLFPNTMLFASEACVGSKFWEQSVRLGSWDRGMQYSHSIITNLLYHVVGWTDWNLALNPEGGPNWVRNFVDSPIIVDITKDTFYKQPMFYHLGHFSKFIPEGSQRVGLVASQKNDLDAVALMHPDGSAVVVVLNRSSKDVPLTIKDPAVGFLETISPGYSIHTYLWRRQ
In short: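 Compounds titrated from 0.6 nM upwards against 0.2 nM enzyme in pH 5.9 citric acid/KH2PO4, taurocholate, tween-20; blue fluorogenic substrate 80 uM, 40 min room temperature, stopped and read Ex 365/Em 440 for AC50.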

[4] = AP1 Signaling Pathway (AID 357; active = well fitted curve in either direction with a large enough effect, not every such curve was filed as active;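 note: ME-180 reporter cells stimulated with EGF at its EC50 level; % is set by controls: 0 for no effect and ±100 for the full control effect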); conditions: ME-180 AP-1-bla reporter, EGF-induced, beta-lactamase ratio, 5 h; at 7.69 µM (top of the series) unless noted
In short: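 First, ME-180 AP-1-bla cells were cultured overnight at 37 °C in low-serum Opti-MEM. Next, titrated compounds with EC50 EGF were incubated 5 hours. Finally, CCF4 was added for 2.5 hours and the 460/530 nm ratio recorded.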

[5] = molecular target: Cytochrome P450 1A2 (Homo sapiens) (UniProt P05177); assay: p450-cyp1a2 (AID 410; calls by dose curve; note: potency is the fitted concentration of half-maximal effect;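 for activity change, negative = inhibition: -100% = full effect of reference inhibitor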)
Cytochrome P450 1A2 (Homo sapiens), sequence (P05177 whole entry, looked up): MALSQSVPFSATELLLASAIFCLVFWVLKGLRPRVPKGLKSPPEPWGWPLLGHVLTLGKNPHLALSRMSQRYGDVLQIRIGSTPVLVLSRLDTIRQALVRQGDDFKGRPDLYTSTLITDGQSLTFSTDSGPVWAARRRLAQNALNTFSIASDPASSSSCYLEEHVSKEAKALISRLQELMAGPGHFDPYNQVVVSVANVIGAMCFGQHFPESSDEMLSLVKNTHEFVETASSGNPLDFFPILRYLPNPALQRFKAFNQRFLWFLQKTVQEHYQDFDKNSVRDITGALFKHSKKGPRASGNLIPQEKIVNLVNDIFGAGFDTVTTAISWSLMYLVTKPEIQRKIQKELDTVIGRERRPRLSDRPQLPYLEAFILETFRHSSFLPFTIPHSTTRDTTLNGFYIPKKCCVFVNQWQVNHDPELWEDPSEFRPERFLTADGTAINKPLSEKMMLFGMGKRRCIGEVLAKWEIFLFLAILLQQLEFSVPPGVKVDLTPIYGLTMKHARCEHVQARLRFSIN
In short: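 Luminescent readout of luciferin formed from Luciferin-ME by human CYP1A2; data normalized against complete inhibition by 57 uM furafylline. Enzyme 20nM, substrate 100uM at Km, 100mM KPO4 buffer, 60 min reaction at room temperature.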

[6] = Stat Signaling Pathway (AID 446; active = well fitted curve in either direction with a large enough effect, not every such curve was filed as active;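 note: ME-180 cervical cancer cells given 40 pM IL-6 alongside compound; SIE-controlled beta-lactamase reporter measured as 460/530 nm FRET emission ratio; % is set by controls: 0 for no effect and ±100 for the full control effect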); conditions: ME-180 SIE beta-lactamase reporter, IL-6 stimulated, 5 h; at 7.69 µM (top of the series) unless noted
In short: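 ME-180 cells carrying a SIE-driven beta-lactamase reporter are stimulated with 40 pM IL-6 for 5 h at 37C in the presence of compound. The 460/530 nm FRET substrate ratio is read after 2.5 h at RT. Data are normalised to 300 pM IL-6 and to 125 nM JAK inhibitor controls.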

[7] = molecular target: Glucocorticoid receptor (Homo sapiens) (UniProt P04150); assay: GR-EFC Redistribution (AID 451; calls by dose curve; note: potency is the fitted concentration of half-maximal effect); conditions: CHO-K1 GR-EFC translocation, beta-gal luminescence, 2 h
Glucocorticoid receptor (Homo sapiens), sequence (P04150 whole entry, looked up, the tested form may be a part): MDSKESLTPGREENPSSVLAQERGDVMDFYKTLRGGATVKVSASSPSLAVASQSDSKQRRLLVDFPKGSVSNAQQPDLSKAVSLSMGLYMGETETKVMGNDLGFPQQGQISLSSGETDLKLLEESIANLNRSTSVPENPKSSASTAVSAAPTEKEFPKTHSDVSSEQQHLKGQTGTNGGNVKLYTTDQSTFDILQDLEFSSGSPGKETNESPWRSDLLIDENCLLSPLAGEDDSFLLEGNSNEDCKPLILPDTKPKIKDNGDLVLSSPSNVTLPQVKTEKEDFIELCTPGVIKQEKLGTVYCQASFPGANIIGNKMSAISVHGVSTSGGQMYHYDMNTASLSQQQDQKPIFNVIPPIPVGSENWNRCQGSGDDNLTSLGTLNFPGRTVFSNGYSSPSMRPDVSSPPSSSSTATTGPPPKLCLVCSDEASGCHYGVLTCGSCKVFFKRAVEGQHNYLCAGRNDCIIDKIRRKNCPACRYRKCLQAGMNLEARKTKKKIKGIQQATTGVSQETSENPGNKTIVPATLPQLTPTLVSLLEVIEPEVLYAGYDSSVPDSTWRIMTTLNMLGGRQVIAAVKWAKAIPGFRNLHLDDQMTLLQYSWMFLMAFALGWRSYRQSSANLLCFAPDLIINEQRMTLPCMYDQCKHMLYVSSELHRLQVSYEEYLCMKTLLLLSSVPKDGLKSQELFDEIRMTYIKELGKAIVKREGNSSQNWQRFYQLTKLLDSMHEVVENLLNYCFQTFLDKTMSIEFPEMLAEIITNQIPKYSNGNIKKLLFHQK
In short: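 CHO-K1 cells expressing nuclear EA and GR-ED fragments of b-gal; compounds titrated up to 46 uM final, 2 h at 37 C. GR nuclear translocation read as complemented b-gal luminescence after 1 h RT detection.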

[8] = molecular target: Mitogen-activated protein kinase 10 (Mus musculus) (UniProt Q61831); assay: JNK3 AlphaScreen Assay (AID 530; active = well fitted curve in either direction with a large enough effect, not every such curve was filed as active;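 note: kinase came from lysate of stimulated human HepG2 cells; signal reports phosphorylation of biotinylated GST-cJun 1-79 at Ser73 with 10 µM ATP; % is set by controls: 0 for no effect and ±100 for the full control effect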)
In short: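 Pre-activated (IL-1β/TNFα) JNK3 in HepG2 lysates phosphorylates biotin-GST-cJun(1-79), 10 uM ATP; anti-phospho-cJun(Ser73) AlphaScreen read at room temperature, pH 7.6 Tris buffer. Compounds pre-incubated 15 min as titrations.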

[9] = molecular target: 3',5'-cyclic-AMP phosphodiesterase 4B (Homo sapiens) (UniProt Q07343); assay: qHTS Assay for Inhibitors of PDE-IV (AID 607; active = well fitted activation curve with a large enough effect in the main read-out, with a control signal flat, not every such curve was filed as active; note: % of control where 0% means no effect)
3',5'-cyclic-AMP phosphodiesterase 4B (Homo sapiens), sequence (Q07343 whole entry, looked up): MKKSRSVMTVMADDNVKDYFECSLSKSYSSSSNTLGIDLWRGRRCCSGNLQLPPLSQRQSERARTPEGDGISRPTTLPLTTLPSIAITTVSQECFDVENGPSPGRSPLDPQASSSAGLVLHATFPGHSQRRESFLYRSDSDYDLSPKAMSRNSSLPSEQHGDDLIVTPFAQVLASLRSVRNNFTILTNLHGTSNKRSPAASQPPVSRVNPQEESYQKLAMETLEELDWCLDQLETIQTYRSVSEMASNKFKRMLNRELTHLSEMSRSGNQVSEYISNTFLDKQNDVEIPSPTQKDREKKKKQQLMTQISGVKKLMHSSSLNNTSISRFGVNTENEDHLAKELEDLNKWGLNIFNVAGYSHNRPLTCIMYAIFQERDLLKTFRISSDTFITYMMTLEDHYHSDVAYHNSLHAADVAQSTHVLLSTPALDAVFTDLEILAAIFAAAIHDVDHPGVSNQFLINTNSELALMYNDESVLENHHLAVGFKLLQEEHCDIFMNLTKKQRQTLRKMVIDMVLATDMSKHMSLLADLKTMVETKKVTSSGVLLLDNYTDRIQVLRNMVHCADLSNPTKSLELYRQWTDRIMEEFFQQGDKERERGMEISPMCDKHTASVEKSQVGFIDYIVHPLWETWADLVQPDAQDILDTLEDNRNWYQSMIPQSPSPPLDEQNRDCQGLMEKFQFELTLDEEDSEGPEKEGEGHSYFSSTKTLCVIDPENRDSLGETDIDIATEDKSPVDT
In short: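 HEK293 ACTOne cells with CNG channel (1000/well), endogenous PDE4; membrane potential dye, compounds up to 22.9 uM final. Fluorescence Ex 535/Em 590; RO 20-1724 (100 uM final) as reference.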

[10] = molecular target: Cytochrome P450 3A4 (Homo sapiens) (UniProt P08684); assay: qHTS Assay for Inhibitors and Substrates of Cytochrome P450 3A4 (AID 884); note: potency is the fitted concentration of half-maximal effect; nearly all actives have a fitted effect of over 50% in size
Cytochrome P450 3A4 (Homo sapiens), sequence (P08684 whole entry, looked up): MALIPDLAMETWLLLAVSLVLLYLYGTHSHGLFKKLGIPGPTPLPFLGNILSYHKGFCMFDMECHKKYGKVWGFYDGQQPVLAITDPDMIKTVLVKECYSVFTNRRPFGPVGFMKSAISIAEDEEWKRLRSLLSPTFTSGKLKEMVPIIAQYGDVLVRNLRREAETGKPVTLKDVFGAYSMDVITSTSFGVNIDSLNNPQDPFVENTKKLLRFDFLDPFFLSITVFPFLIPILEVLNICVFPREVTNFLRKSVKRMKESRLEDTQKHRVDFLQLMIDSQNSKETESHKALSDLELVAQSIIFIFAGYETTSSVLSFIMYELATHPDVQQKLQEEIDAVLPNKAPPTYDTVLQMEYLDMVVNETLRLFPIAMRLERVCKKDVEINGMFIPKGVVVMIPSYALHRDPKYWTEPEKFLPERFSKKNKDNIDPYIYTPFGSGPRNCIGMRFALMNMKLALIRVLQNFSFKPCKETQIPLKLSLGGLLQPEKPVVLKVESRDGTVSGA
In short: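 20 nM human CYP3A4 with 25 uM Luciferin-PPXE (at KM) in 200 mM KPO4, preincubated 10 min with compound; NADPH regeneration started a 60 min RT reaction. Luciferin detected by luminescence, normalized to 57 uM ketoconazole as full inhibition.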

[11] = molecular target: Cytochrome P450 3A4 (Homo sapiens) (UniProt P08684); assay: qHTS Assay for Activators of Cytochrome P450 3A4 (AID 885); note: nearly all actives have a fitted effect of over 65% in size
In short: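 Human CYP3A4 (20 nM) with Luciferin-PPXE at 25 uM (its KM) in 200 mM KPO4; 10 min compound preincubation, then NADPH regeneration and 60 min reaction at RT. Luciferin read by luminescence; normalized to 57 uM ketoconazole full inhibition.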

[12] = qHTS Assay for Lipid Storage Modulators (AID 1519; calls by dose curve); conditions: Drosophila S3 cells, BODIPY lipid droplet/cell ratio, laser cytometry, cells loaded with oleic acid; for activity change, negative = inhibition: at 57.5 µM (top of the series)
In short: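 Cells seeded at 5,000 per well were treated with compounds over a concentration series and loaded with oleic acid (400 uM, as added). Lipid droplet fluorescence (488 nm excitation, 500-530 nm channel) was read by laser-scanning cytometry and normalized to 20 uM Triacsin C.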

[13] = molecular target: Dual specificity protein kinase CLK4 (Homo sapiens) (UniProt Q9HAZ1); assay: qHTS Assay for Inhibitors of CDC-like Kinase 4 (Kinase-Glo Assay) (AID 1770); note: % is set by controls: 0 for no effect and ±100 for the full control effect; nearly all actives have a fitted effect of over 65% in size
Dual specificity protein kinase CLK4 (Homo sapiens), sequence (Q9HAZ1 whole entry, looked up): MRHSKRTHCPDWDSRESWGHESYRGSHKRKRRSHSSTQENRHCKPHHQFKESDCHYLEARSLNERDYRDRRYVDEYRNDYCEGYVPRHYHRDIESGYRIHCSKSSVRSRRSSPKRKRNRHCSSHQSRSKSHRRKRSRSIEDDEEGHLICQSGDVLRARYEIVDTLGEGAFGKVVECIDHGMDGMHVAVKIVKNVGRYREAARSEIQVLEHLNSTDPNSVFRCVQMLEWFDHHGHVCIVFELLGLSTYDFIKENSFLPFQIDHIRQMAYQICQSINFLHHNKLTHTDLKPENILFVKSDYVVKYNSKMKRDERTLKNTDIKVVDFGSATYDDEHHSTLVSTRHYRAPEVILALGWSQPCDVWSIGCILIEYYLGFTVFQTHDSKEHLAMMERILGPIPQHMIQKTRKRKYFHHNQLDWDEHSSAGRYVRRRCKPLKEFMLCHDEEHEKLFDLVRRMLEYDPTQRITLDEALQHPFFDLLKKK
In short: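 Recombinant human Clk4 (25 nM) phosphorylated RS repeat peptide (100 uM) with 1 uM ATP in Tris pH 7.5/MgCl2/EGTA/DTT/Triton buffer for 4.5 h at room temperature. Residual ATP was quantified by Kinase-Glo luciferase luminescence.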

[14] = molecular target: Dual specificity protein kinase CLK4 (Homo sapiens) (UniProt Q9HAZ1); assay: qHTS Assay for Inhibitors of CDC-like Kinase 4 (ADP-Glo Assay) (AID 1771); note: % is set by controls: 0 for no effect and ±100 for the full control effect; nearly all actives have a fitted effect of over 70% in size
In short: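 Luminescence from ADP-Glo reports ADP produced by 25 nM Clk4 acting on 100 uM RS repeat peptide with 1 uM ATP over 1 hr at room temperature; residual ATP is depleted before ADP is converted to ATP for detection.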

[15] = molecular target: Dual specificity protein kinase CLK4 (Homo sapiens) (UniProt Q9HAZ1); assay: qHTS Assay for Inhibitors of CDC-like Kinase 4 (ADP-FP Assay) (AID 1795); note: % is set by controls: 0 for no effect and ±100 for the full control effect; nearly all actives have a fitted effect of over 60% in size
In short: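 Recombinant human Clk4 (6.25 nM) phosphorylated RS repeat peptide (100 uM) with 1 uM ATP in Tris pH 7.5/MgCl2/EGTA/DTT/Triton buffer for one hour. ADP was quantified by Transcreener competitive fluorescence polarization against an ADP calibration curve.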

[16] = molecular target: Ubiquitin carboxyl-terminal hydrolase 1 (Homo sapiens) (UniProt O94782); assay: Inhibitors of USP1/UAF1: Pilot qHTS (AID 504865);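 note: rhodamine fluorescence freed from ubiquitin-rhodamine substrate followed over time; top concentration of the series differs between compounds; % is set by controls: 0 for no effect and ±100 for the full control effect; nearly all actives have a fitted effect of over 35% in size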
Ubiquitin carboxyl-terminal hydrolase 1 (Homo sapiens), sequence (O94782 whole entry, looked up): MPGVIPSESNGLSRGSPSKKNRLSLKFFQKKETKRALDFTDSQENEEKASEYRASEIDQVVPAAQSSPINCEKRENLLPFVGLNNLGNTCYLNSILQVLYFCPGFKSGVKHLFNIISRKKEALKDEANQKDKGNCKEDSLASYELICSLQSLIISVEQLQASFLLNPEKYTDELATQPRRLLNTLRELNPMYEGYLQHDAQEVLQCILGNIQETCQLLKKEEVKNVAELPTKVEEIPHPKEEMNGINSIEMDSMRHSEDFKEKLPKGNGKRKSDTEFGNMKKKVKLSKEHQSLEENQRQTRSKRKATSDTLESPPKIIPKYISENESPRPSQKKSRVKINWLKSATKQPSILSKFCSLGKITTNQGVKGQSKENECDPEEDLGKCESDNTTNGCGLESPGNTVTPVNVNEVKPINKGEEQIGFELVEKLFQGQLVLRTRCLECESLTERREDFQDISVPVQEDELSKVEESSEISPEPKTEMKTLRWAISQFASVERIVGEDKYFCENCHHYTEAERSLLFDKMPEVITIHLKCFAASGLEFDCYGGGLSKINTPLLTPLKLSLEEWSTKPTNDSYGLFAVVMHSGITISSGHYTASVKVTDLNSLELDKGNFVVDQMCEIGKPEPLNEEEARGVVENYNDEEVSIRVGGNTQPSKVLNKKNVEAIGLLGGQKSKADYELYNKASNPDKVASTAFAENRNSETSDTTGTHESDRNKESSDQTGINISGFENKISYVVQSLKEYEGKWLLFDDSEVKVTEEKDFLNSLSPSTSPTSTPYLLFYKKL
In short: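 USP1/UAF1 complex (1nM) preincubated with compound 15 min at room temperature, then Ub-Rho substrate (150nM final) added. Fluorescence read kinetically at 480/540 nm, 6 reads every 60 seconds. Buffer: 50mM HEPES pH 7.8, 0.5mM EDTA, 0.1 mg/ml BSA, 1mM TCEP, 0.01% Tween-20.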

[17] = Counterscreen qHTS for small molecule stabilizers of the endoplasmic reticulum resident proteome: GLuc-NoTag assay (AID 1508627);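 note: SH-SY5Y cells given compound then 100 nM thapsigargin to empty ER calcium; 0% = thapsigargin alone and -100% = DMSO vehicle control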
In short: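 SH-SY5Y cells stably expressing constitutively secreted GLuc without SERCaMP tag, exposed to compound for 19 hr, then to 100 nM thapsigargin for 4 hr at 37C. Medium luciferase was read by coelenterazine luminescence without lysis.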

[18] = molecular target: Cytochrome P450 2C9 (Homo sapiens) (UniProt P11712); assay: qHTS Assay for Inhibitors and Substrates of Cytochrome P450 2C9 (AID 883); note: potency is the fitted concentration of half-maximal effect; nearly all actives have a fitted effect of over 60% in size
In short: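 Human CYP2C9 (10nM) with Luciferin-H at 100uM (its KM) in 25mM KPO4; compound preincubated 10 min at 37C, then NADPH regeneration for 60 min at 37C. Luciferin read by luminescence after detection reagent; normalized to 57uM sulphaphenazole as full inhibition.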

[19] = NFAT Signaling Pathway (AID 444; active = well fitted curve in either direction with a large enough effect, not every such curve was filed as active); conditions: Jurkat NFAT-bla M1, carbachol, beta-lactamase ratio, 5 h; at 7.69 µM (top of the series) unless noted
In short: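 Jurkat cells with NFAT-driven β-lactamase reporter and co-expressed M1 receptor, stimulated with carbachol (final 1 uM, ~EC50), compound titration, 5 h at 37 °C. CCF4 loaded 1 h at RT; 460/530 nm ratio gave %activity and AC50.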

[20] = molecular target: Glucocorticoid receptor (Homo sapiens) (UniProt P04150); assay: GR-GFP Redistribution (AID 450;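 active = compounds whose dose series gives a full or clear partial fitted curve of increased nuclear translocation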; note: potency is the fitted concentration of half-maximal effect); conditions: U2OS GR-GFP nuclear translocation, laser cytometry, 2 h
[21] = molecular target: Cytochrome P450 2C19 (Homo sapiens) (UniProt P33261); assay: qHTS Assay for Inhibitors and Substrates of Cytochrome P450 2C19 (AID 899); note: % is set by controls: 0 for no effect and ±100 for the full control effect; nearly all actives have a fitted effect of over 60% in size
Cytochrome P450 2C19 (Homo sapiens), sequence (P33261 whole entry, looked up): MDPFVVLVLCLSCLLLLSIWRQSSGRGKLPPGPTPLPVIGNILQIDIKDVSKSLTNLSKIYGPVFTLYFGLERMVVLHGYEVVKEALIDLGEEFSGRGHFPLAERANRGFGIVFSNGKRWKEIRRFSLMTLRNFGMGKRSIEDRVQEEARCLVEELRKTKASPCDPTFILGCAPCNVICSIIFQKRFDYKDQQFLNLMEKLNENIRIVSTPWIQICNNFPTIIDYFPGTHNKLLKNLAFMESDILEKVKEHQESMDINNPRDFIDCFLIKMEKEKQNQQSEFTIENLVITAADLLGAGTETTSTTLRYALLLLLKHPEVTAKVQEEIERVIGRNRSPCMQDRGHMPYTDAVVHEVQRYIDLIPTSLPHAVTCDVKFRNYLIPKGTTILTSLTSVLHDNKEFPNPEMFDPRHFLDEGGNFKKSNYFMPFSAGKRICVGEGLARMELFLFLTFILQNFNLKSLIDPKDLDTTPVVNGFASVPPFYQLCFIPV
In short: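 5 nM human CYP2C19 with 10uM Luciferin-H EGE (at KM) in 50mM KPO4, compound preincubated 10 min at 37C, then NADPH regeneration for 60 min at 37C. Luciferin read by luminescence after detection reagent; normalized to 57uM ketoconazole as full inhibition.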

[22] = Primary qHTS for small molecule stabilizers of the endoplasmic reticulum resident proteome: Secreted ER Calcium Modulated Protein (SERCaMP) assay (AID 1508630); note: potency is the fitted concentration of half-maximal effect
In short: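 GLuc-SERCaMP-expressing SH-SY5Y cells, pretreated 16 h with compound, are challenged with thapsigargin to empty ER calcium stores; after 4 h, coelenterazine is added directly to the medium and luminescence is imaged.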

[23] = measured here: cell count channel max response
[24] = measured here: lipid channel max response

O=C(O)/C=C/C(=O)Nc1ccc(OC(F)(F)Cl)cc1
inactive: Potency [1] | max response [2] 5.17%

O=c1cnc2cnc(N3CCNCC3)nc2n1Cc1ccc(F)cc1
inactive: Potency [3] > 11.4 µM | activity change, negative = inhibition [4] -15.8% | activity, negative = inhibition [6] -2.57% | Potency [7] > 46 µM | outcome [8] | Potency [9] | Potency [11] | activity change, negative = inhibition [12] 7.02% | Potency [13] | Potency [14] | Potency [15] | Potency [16] | Potency [17]
28.6%: max response [12, 24]
22.7%: max response [12, 23]
active: Potency [5] 15.8 µM | Potency [10] 7.94 µM

COCCn1c(=O)c(-c2cc(F)cc(F)c2)nc2cnc(N3CCNCC3)nc21
inactive: Potency [3] > 11.4 µM | Potency [7] > 46 µM | outcome [8] | Potency [9] | Potency [11] | Potency [17]
active: Potency [5] 6.31 µM | Potency [18] 1.26 µM

FC(F)(F)c1ccccc1-c1nc(NC2CCNCC2)c2ccccc2n1
19.6%: max response [12, 23]
17.3%: max response [12, 24]
inactive: Potency [3] > 11.4 µM | activity change, negative = inhibition [4] 9.18% | activity change, negative = inhibition [19] 7.17% | activity, negative = inhibition [6] 1.97% | Potency [20] > 46 µM | Potency [7] > 46 µM | outcome [8] | Potency [9] | Potency [21] | activity change, negative = inhibition [12] 1.75% | Potency [13] | Potency [14] | Potency [15] | Potency [16] | Potency [17]

COc1ccc(Oc2ncc3nc(CCc4ccccc4)c(=O)n(C[C@H]4CCCO4)c3n2)cc1
active: Potency [22] 35.5 µM
inactive: activity change, negative = inhibition [4] -25.6% | activity change, negative = inhibition [19] -6.61% | activity, negative = inhibition [6] -17.3% | Potency [20] > 9.22 µM | Potency [7] > 46 µM | outcome [8] | Potency [9] | Potency [13] | Potency [14] | Potency [15] | Potency [16] | Potency [17] | max response [2] 6.27%

COc1ccc(Oc2ncc3nc(-c4cccs4)c(=O)n(CCC#N)c3n2)cc1
10.8%: max response [12, 23] | max response [12, 24]
inactive: Potency [3] > 11.4 µM | activity change, negative = inhibition [4] -1.5% | activity change, negative = inhibition [19] -5.68% | activity, negative = inhibition [6] -11.5% | Potency [7] > 46 µM | outcome [8] | Potency [9] | activity change, negative = inhibition [12] 2.6% | Potency [13] | Potency [14] | Potency [15] | Potency [16] | Potency [17] | max response [2] 18.3%

O=c1c(CCc2ccccc2)nc2cnc(N3CCNCC3)nc2n1CCc1ccccc1
-7.41%: max response [12, 23]
inactive: activity change, negative = inhibition [4] 9.43% | activity change, negative = inhibition [19] 27.2% | activity, negative = inhibition [6] 16.4% | Potency [20] > 9.22 µM | Potency [7] > 46 µM | outcome [8] | activity change, negative = inhibition [12] 2.33% | Potency [1] | max response [2] -5.58%
-3.07%: max response [12, 24]

O=C(Nc1cccc(F)c1)N1CCCC2(CCNCC2)C1
inactive: Potency [3] > 11.4 µM | activity change, negative = inhibition [4] -6.17% | Potency [5] | activity change, negative = inhibition [19] 12.2% | activity, negative = inhibition [6] -5.47% | Potency [7] > 46 µM | outcome [8] | Potency [9] | Potency [11] | Potency [17] | max response [2] 8.67%

COc1ccc(-n2c(=O)c(C)nc3cnc(N4CCNCC4)nc32)cc1
inactive: Potency [3] > 11.4 µM | activity change, negative = inhibition [4] -6.88% | activity change, negative = inhibition [19] -7.6% | activity, negative = inhibition [6] 7.09% | Potency [20] > 9.22 µM | Potency [7] > 46 µM | outcome [8] | Potency [11] | Potency [17]
active: Potency [5] 15.8 µM

COCCn1c(=O)c(-c2ccccc2)nc2cnc(Oc3ccc(OC)cc3)nc21
active: Potency [5] 1.26 µM | Potency [1] 39.8 µM
inactive: Potency [3] > 11.4 µM | activity change, negative = inhibition [4] -27.8% | activity change, negative = inhibition [19] 0.481% | activity, negative = inhibition [6] -10.2% | Potency [20] > 9.22 µM | Potency [7] > 46 µM | outcome [8] | Potency [11] | Potency [13] | Potency [14] | Potency [15] | Potency [16] | max response [2] 4.93%
